Consider 31 compounds from ChEMBL document CHEMBL4513141, “CO-ADD screening of NIH (USA) - Clinical Collection” (2021).

Results with a measured potency or affinity are listed apart.

The assay relates to Cryptococcus neoformans. The following applies: Concentration 20 uM; ASSAY_TEST Inhibition of Fungal Growth; detection method Resazurin; Absorption (OD600-OD570); plate type 384well; NBS; CORNING #3640. On the technique in general: Alamar Blue is a resazurin reagent that responds to reducing activity.
As a reminder, the Inhibition is the change of the read-out against control, counted positive when it falls. Consider `CN1[C@@H]2CC[C@H]1CC(OC(=O)C(CO)c1ccccc1)C2` (stereo partly specified), for which the Inhibition is on record as -0.25%.

As for `Cl.c1ccc2c(CC3=NCCN3)cccc2c1` [NAPHAZOLINE HYDROCHLORIDE], the Inhibition is recorded as -4.12%.

In the case of `CN1C(=O)CN=C(c2ccccc2)c2cc([N+](=O)[O-])ccc21` [NIMETAZEPAM], the Inhibition is -7.7%.

With `C[C@H](CCC(=O)O)[C@H]1CC[C@H]2[C@@H]3C(=O)C[C@@H]4CC(=O)CC[C@]4(C)[C@H]3CC(=O)[C@]12C` [DEHYDROCHOLIC ACID], the Inhibition amounted to 2.23%.

Turning to `CC(C)N(CCC(C(N)=O)(c1ccccc1)c1ccccn1)C(C)C.O=P(O)(O)O` (stereo unspecified) [DISOPYRAMIDE PHOSPHATE], the Inhibition came to 0.14%.

`C#C[C@]1(OC(C)=O)CC[C@H]2[C@@H]3CCC4=CC(=O)CC[C@@H]4[C@H]3CC[C@@]21C` [NORETHINDRONE ACETATE]: the Inhibition is on record as -4.57%.

`CC(C(=O)O)c1ccc(-c2ccccc2)c(F)c1` (stereo unspecified) [FLURBIPROFEN]: the Inhibition is recorded as -3.5%.

`Cl.O.Oc1ccc2c3c1O[C@H]1c4[nH]c5ccccc5c4C[C@@]4(O)C(C2)N(CC2CC2)CC[C@]314`: the Inhibition is reported as -5.72%.

With `CN(C)CCc1c[nH]c2ccc(Cn3cncn3)cc12.O=C(O)c1ccccc1` [RIZATRIPTAN BENZOATE], the Inhibition is -5.39%.

`CCCN1C[C@H](CSC)C[C@@H]2c3cccc4[nH]cc(c34)C[C@H]21.CS(=O)(=O)O` [PERGOLIDE MESYLATE]: the Inhibition is recorded as -3.89%.

On to `CCC1(c2ccc(N)cc2)CCC(=O)NC1=O` (stereo unspecified) [AMINOGLUTETHIMIDE], for which the Inhibition was -5.32%.

In the case of `Br.CN1[C@@H]2CC(OC(=O)[C@H](CO)c3ccccc3)C[C@H]1[C@@H]1O[C@@H]12.O.O.O` (stereo partly specified), the Inhibition was -4.17%.

In the case of `NCCc1ccccn1`, the Inhibition is reported as -5.04%.

For the compound `Cl.Oc1ccc2c3c1OC1C(O)CC[C@@]4(O)[C@@H](C2)N(CC2CCC2)CC[C@]314` (stereo partly specified), the Inhibition is given as -7.08%.

For `Br.COc1ccc2c(c1)[C@]13CCCC[C@@H]1[C@H](C2)N(C)CC3.O` [DEXTROMETHORPHAN HYDROBROMIDE], the Inhibition is -7.7%.

`COc1cc(CNC(=O)CCCC/C=C\C(C)C)ccc1O` [ZUCAPSAICIN]: the Inhibition is listed as -5.9%.

With `COc1cc2c(cc1OC)[C@@]13CCN4CC5=CCO[C@H]6CC(=O)N2[C@H]1[C@H]6[C@H]5C[C@H]43` [BRUCINE], the Inhibition was -1.81%.

`C[C@]12CCC(=O)C=C1CC[C@@H]1[C@@H]2CC[C@@]2(C)[C@H]1CC[C@]2(C)O` [METHYLTESTOSTERONE]: the Inhibition came out at 0%.

As for `Fc1ccc([C@@H]2CCNC[C@H]2COc2ccc3c(c2)OCO3)cc1.O=C(O)/C=C\C(=O)O`, the Inhibition is listed as -6.92%.

In the case of `CC[C@]1(O)CC[C@H]2[C@@H]3CCC4=CCCC[C@@H]4[C@H]3CC[C@@]21C` [ETHYLESTRENOL], the Inhibition is recorded as -2.32%.

On to `NC1=NC(=O)C(c2ccccc2)O1` (stereo unspecified) [PEMOLINE], for which the Inhibition is -5.45%.

`C[N+]1(C)CCC(OC(=O)C(O)(c2ccccc2)C2CCCC2)C1.[Br-]` (stereo unspecified) [GLYCOPYRRONIUM BROMIDE]: the Inhibition is -2.52%.

In the case of `Cl.NCCc1ccc(O)c(O)c1` [DOPAMINE HYDROCHLORIDE], the Inhibition is -1.49%.

Take `Cl.O=C1CC[C@@]2(O)[C@H]3Cc4ccc(O)c5c4[C@@]2(CCN3CC2CC2)[C@H]1O5` [NALTREXONE HYDROCHLORIDE]: the Inhibition was 0.92%.

Regarding `CCOC(=O)c1cncn1[C@H](C)c1ccccc1` [ETOMIDATE], the Inhibition worked out at 0.21%.

With `Cc1c(O)c(=O)ccn1C` [DEFERIPRONE], the Inhibition is given as -5.92%.

For `CCC(COC(=O)c1cc(OC)c(OC)c(OC)c1)(c1ccccc1)N(C)C.O=C(O)/C=C\C(=O)O` (stereo unspecified), the Inhibition was -7.66%.

With `NC(=O)C[S+]([O-])C(c1ccccc1)c1ccccc1` (stereo unspecified) [MODAFINIL], the Inhibition is recorded as -0.59%.

Take `CC(O)(CS(=O)(=O)c1ccc(F)cc1)C(=O)Nc1ccc(C#N)c(C(F)(F)F)c1` (stereo unspecified) [BICALUTAMIDE]: the Inhibition is -5.03%.

For `C[N+]1(C)CCN(c2ccccc2)CC1.[I-]` [DIMETHYLPHENYLPIPERAZINIUM IODIDE], the Inhibition is recorded as -7.47%.

Consider `CC(COc1ccccc1)N(CCCl)Cc1ccccc1.Cl` (stereo unspecified) [PHENOXYBENZAMINE HYDROCHLORIDE], for which the Inhibition was -10.83%.
